12-LOX inh: Primary qHTS assay for inhibitors of human arachidonate 12S-lipoxygenase (ALOX12): Round 2 | Polyunsaturated fatty acid lipoxygenase ALOX12 (Homo sapiens), P18054 | purified 12hLO, xylenol orange hydroperoxide absorbance | Potency, µM (top dose mostly 108 µM), inactives show at the highest dose activity change, negative = inhibition, actives largely listed as inhibitors | 580,000 compounds, 1.1% hits; further: on the % scale 0 is the no-effect control and ±100 the full control effect
Target sequence (P18054 whole entry, looked up): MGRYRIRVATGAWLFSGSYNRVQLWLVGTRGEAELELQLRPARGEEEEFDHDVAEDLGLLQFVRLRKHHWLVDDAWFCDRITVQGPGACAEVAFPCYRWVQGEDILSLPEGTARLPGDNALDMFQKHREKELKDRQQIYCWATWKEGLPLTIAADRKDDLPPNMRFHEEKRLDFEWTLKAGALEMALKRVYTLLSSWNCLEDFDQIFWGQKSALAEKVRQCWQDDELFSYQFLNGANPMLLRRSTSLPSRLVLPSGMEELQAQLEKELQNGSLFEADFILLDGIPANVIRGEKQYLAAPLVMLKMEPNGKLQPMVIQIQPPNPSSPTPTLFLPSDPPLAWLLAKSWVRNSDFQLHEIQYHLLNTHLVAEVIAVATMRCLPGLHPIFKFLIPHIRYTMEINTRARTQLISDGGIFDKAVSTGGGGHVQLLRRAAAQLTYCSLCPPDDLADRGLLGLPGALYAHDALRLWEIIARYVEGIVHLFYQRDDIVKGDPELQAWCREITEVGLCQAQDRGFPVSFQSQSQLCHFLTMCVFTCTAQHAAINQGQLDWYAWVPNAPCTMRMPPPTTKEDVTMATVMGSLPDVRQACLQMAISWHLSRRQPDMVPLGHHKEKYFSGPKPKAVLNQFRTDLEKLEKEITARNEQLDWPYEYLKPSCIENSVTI
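Purified human 12hLO (150 nM final) in 25 mM Hepes, 0.01% Triton X-100, pH 7.0 was preincubated 15 min at room temperature with compound. Then 40 uM arachidonic acid was added, 30 min. Hydroperoxide was read by Fe-XO absorbance ratio 573/405 nm.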
HP1b binding inh: HTS for Inhibitors of HP1-beta Chromodomain Interactions with Methylated Histone Tails. Chromobox protein homolog 1 (Homo sapiens), P83916. AID 540317, 2011. AlphaScreen HP1-beta / biotin-H3K9me3 peptide binding. 390,000 compounds, 0.56% hits. Potency, µM (highest dose often 114 µM), without a hit: at the top dose activity change, negative = inhibition, actives largely listed as inhibitors; further: nearly all actives have a fitted effect of over 70% in size
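AlphaScreen: HP1-beta (50 nM) preformed 30 min with biotin-H3(1-18)K9me3 peptide (50 nM) in PBS pH 7.4, 0.01% Tween-20. Compound added for 30 min at RT, then streptavidin donor/nickel chelate acceptor beads (10 ug/mL) for 30 min.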
BAZ2B block: qHTS Assay for Inhibitors of BAZ2B. Bromodomain adjacent to zinc finger domain protein 2B (Homo sapiens), Q9UIF8. AlphaScreen BAZ2B-H3K14Ac peptide displacement. Potency, µM (highest dose often 114 µM), for inactives: at the top dose activity change, negative = inhibition, usual class: inhibitors. 360,000 compounds, 4.4% hits; further: on the % scale 0 is the no-effect control and ±100 the full control effect; nearly all actives have a fitted effect of over 60% in size
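AlphaScreen displacement of biotin-H3(5-23)K14Ac peptide (50 nM final) from BAZ2B (50 nM final) in PBS pH 7.4, 0.01% Tween-20; complex preformed 30 min RT, then compounds (top 110 uM) 30 min RT, beads 20 min dark.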
Sfp inh: qHTS Assay for Inhibitors of Bacillus subtilis Sfp phosphopantetheinyl transferase (PPTase); 4'-phosphopantetheinyl transferase ffp (Bacillus subtilis), Q9F4F7; Biochemical Sfp PPTase activity, qHTS; Potency, µM, for the others: largest response in the series, negative = inhibition, hits mostly inhibitors; 310,000 compounds, 3.5% hits; AID 1490, 2009;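 further: the enzyme is Sfp with the accession as filed and its product quenches rhodamine fluorescence; 0% = enzyme reaction without inhibitor and -100% = no enzyme wells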
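After 15 min at room temperature with compound, 15 nM Sfp received 5 uM rhodamine-CoA plus 12.5 uM BHQ-2-ybbR (50 mM Hepes pH 7.6, 10 mM MgCl2). Rate came from the fluorescence difference over 30 min, ex 525/em 598 nm.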
JMJD2A Tudor inh: qHTS Assay for Inhibitors of JMJD2A-Tudor Domain; 390,000 compounds, 4.4% hits; Lysine-specific demethylase 4A (Homo sapiens), O75164; AlphaScreen JMJD2A-Tudor / H3K4me3 peptide binding; Potency, µM (top dose mostly 114 µM), inactives show at the highest dose activity change, negative = inhibition, most hits filed as inhibitors; further: on the % scale 0 is the no-effect control and ±100 the full control effect; nearly all actives have a fitted effect of over 50% in size
G9a block: qHTS Assay for Inhibitors of Histone Lysine Methyltransferase G9a; Histone-lysine N-methyltransferase EHMT2 (Homo sapiens), Q96KQ7; G9a H3K9 monomethylation, AlphaScreen, 2 h; Potency, µM (top dose mostly 102 µM), without a hit: at the highest dose activity, negative = inhibition, actives largely listed as inhibitors; 350,000 compounds, 8.8% hits; AID 504332, 2011; further: on the % scale 0 is the no-effect control and ±100 the full control effect; nearly all actives have a fitted effect of over 75% in size
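AlphaScreen read-out: biotin-H3K9 peptide (500 nM) methylation by 20 nM enzyme with 20 uM SAM, 2 h at room temperature after 15 min compound preincubation; anti-monomethyl H3K9 antibody plus donor/acceptor beads, 10 min dark.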
An asterisk follows results filed as active; ? = inconclusive; nt = no result given; [ ] = remark or other dose. Most compounds without a hit are left out; they make up all but 8.7% or so of the library. The call rests on the fitted dose curve; in most records, active means well fitted curve in the direction sought with a large enough effect; inconclusive means small, poorly fitted or top-dose-only effect, or another doubt; inactive means no such curve, though single readings can be large; an effect the other way counts as inactive or inconclusive. Potency means the concentration at half of the fitted maximal effect.

SMILES	12-LOX inh	HP1b binding inh	BAZ2B block	Sfp inh	JMJD2A Tudor inh	G9a block
O=C(N/N=C/c1cc([N+](=O)[O-])ccc1O)C(O)(c1ccccc1)c1ccccc1	?	28.4%	?	-4.4%	79.4µM*	nt
CCOC(=O)c1c(NC(=O)CSc2nnc(C)s2)sc2c1CCN(C)C2	6.7%	23.2%	-36.3%	17.8µM*	?	4.47µM*
CC(=O)c1ccc(-c2ccc(C(=O)Nc3nc(-c4ccccn4)cs3)o2)cc1	153.6%	-2.7%	nt	nt	-34.1%	nt
COc1ccccc1Oc1coc2cc(OCc3cccc(Cl)c3)ccc2c1=O	-18.4%	nt	nt	nt	nt	nt
COc1ccc(-c2nc(NC(=O)c3ccccc3)sc2-c2ccc([N+](=O)[O-])cc2)cc1	-7.2%	4.4%	-1.8%[57.1 µM]	12.1%	-31.5%	19.2%
NS(=O)(=O)c1ccc(NS(=O)(=O)c2cccs2)cc1	14.1%	26.8%	6.4%	12.3%	-7.6%	-33.4%[12.7 µM]
S=C(NCc1ccccc1)NCc1ccco1	-0.4%	4.6%	-29.7%	-5.6%	-24.8%	?
Cc1cc(/C=N/NC(=O)c2cccc(F)c2)c(C)n1-c1ccccc1	-7.2%	-1.8%	-32.0%	6.2%	?	-46.2%
Cc1ccc(NC(=O)CCNC(=O)c2ccccc2Cl)cc1S(=O)(=O)N1CCCCCC1	-13.1%	14.3%	-27.6%	nt	-19.4%	14.0%[12.7 µM]
COc1cc(-c2csc(NC3CCCCC3)n2)cc(OC)c1OC	?	-14.2%	?	-10.8%	?	25.1µM*
C1CSC2(N1)C1CC3CC(C1)CC2C3 (stereo unspecified)	?	-3.8%	-2.1%	35.5µM*	-32.5%	6.31µM*
Cn1c(-c2cccc([N+](=O)[O-])c2)[n+](C)c2ccccc21	6.0%	26.4%	nt	5.8%	0.0%	6.0%
CCCn1c(/C=C/c2ccco2)nc2ccccc21	?	14.8%	9.4%	35.5µM*	-23.9%	8.91µM*
COc1ccc(/C=N/n2c(-c3cc(C)[nH]n3)n[nH]c2=S)cc1OC	?	16.3%	?	56.2µM*	3.55µM*	nt
O=C1CC[C@H](C(=O)O)N1	1.5%	nt	nt	9.7%	nt	19.5%[59 µM]
COc1ccccc1CNCC(c1ccccc1)c1ccccc1	2.51µM*	nt	50.1µM*	-9.6%	nt	39.8µM*
CC(C)c1ccc(N2C(=O)/C(=C/N(C)C)SC2=S)cc1	?	?	44.7µM*	27.8%	44.7µM*	50.1µM*
C=CCn1c(SCc2n[nH]c(=S)n2-c2ccccc2)nnc1-c1ccccc1	?	37.3%	-13.4%	-1.7%	11.2µM*	11.2µM*
Cc1ccc(/C=C2\SC(=S)N(c3c(C)n(C)n(-c4ccccc4)c3=O)C2=O)cc1	?	-13.4%	?	?	?	nt
Cc1cccc(Cc2ccc3ncc(-c4cccc(C(N)=O)c4)n3n2)c1	-17.0%	nt	nt	nt	nt	nt
CC(C(=O)N(C)C)N1CCc2onc(C(c3ccccc3)c3ccccc3)c2C1 (stereo unspecified)	7.2%	nt	nt	nt	nt	nt
Cc1ccc(-n2nnnc2C2(Nc3ccccc3C)CCCCC2)cc1	0.6%	nt	nt	nt	nt	nt
COc1cc(-c2cc3nc(NC4CCCCC4)ccn3n2)cc(OC)c1OC	-19.2%	nt	nt	nt	nt	nt
CCC(=O)Nc1ccc(S(=O)(=O)Nc2ncccn2)cc1	-16.3%	34.5%	-4.7%	-2.3%	-6.8%	-30.9%
Cc1cc(=O)[nH]c(SCC(=O)Nc2nc(-c3ccccc3)cs2)n1	?	14.7%	?	-6.1%	-20.0%	50.1µM*
Cc1ccc(-n2c(-c3c(-c4ccccc4)noc3C)n[nH]c2=S)cc1	-13.3%	12.4%	-23.4%	-6.4%	-23.0%	0.562µM*
CCOC(=O)c1ccc(N2Cc3ccccc3C2=NC(=O)c2ccncc2)cc1	-14.3%	46.5%	-1.1%	5.6%	-2.1%	?
COc1ccc(CCNc2ccc(S(=O)(=O)N3CCCC3)cc2[N+](=O)[O-])cc1	-2.1%	?	?	6.9%	?	?
COc1cc(/C=N/n2c(=S)[nH]nc(C)c2=O)cc([N+](=O)[O-])c1O	-18.4%	37.5%	-19.1%	14.1µM*	?	11.3%
CCCNC(=O)N1C[C@@H](Oc2cccnc2)C[C@@H]1C(=O)N1CCOCC1	2.6%	nt	nt	nt	nt	nt

Screening data from PubChem BioAssay.
